In PubChem BioAssay AID595 (National Center for Advancing Translational Sciences (NCATS), 2007):
The campaign covered roughly 71,000 compounds. About 310 (0.44%) were called active. Another 5% or so got no clear call; they are omitted. The call rests on the fitted dose curve; in most records, active means well fitted curve in either direction with a large enough effect; inconclusive means small, poorly fitted or top-dose-only effect, or another doubt; inactive means flat fitted curve, though single readings scatter. The entries come from a sample that favours actives as a whole.

Tested on: Hsp90 C-terminal peptide / TPR2A (Hop) interaction, human
Assay: qHTS Assay for Disrupters of an Hsp90 Co-Chaperone Interaction
Conditions: AlphaScreen TPR2A-His6 binding biotin-Hsp90 C-terminal peptide; series mostly up to 57 µM; activity change, negative = inhibition: at the top concentration
Excerpt: NIH Chemical Genomics Center [NCGC]
NIH Molecular Libraries Screening Centers Network [MLSCN]
Hsp90 (heat shock protein 90) is the essential molecular chaperone and it accounts for 1-2% of all cytosolic proteins and is critical for the activity of diverse cellular proteins that are involved in a variety of cellular processes, including development, cell cycle, and steroid hormone signaling. Its client proteins include signaling kinases such as IGF1R, Akt, v-Src, Raf-1; regulators of cell survival such as Bcr-Abl; and transcription factors such as mutated p53, estrogen and progesterone receptors. Hsp90 has emerged as an important target for cancer treatment due to its essential role in maintaining transformation and regulating the function of oncogenic signaling proteins.
The in vivo function of Hsp90 is regulated by the binding and hydrolysis of ATP at its N-terminal. Geldanamycin binds to ATP site and inhibit Hsp90 function. Geldanamycin and its analogues are under clinical trials in cancer patients.
This domain contains the binding site for tetratricopeptide repeat (TPR) domains on HOP (Hsp Organizing Protein). TPR is a structural motif used by a significant number of cochaperones by which the in vivo function of Hsp90 is regulated. TPR2A on HOP binds specifically to MEEVD motif of the C-terminal of Hsp90.
A homogeneous AlphaScreen is developed to assess the interaction between TPR2A and MEEVD motif of the C-terminal of Hsp90 by using the isolated TPR2A domain and a synthesized 20mer Hsp90 C terminal peptide. AlphaScreen is two bead-based proximity-dependent chemical energy transfer luminescent assay platform. TPR2A-His-6 and biotinylated Hsp90 C terminal peptide will bring streptavidin donor beads and nickel chelate acceptor beads to a proximity range (less than 200 nm), and subsequently lead a chemical luminescent reaction upon exciting donor beads with 680 nm laser. Inhibition of TPR2A and MEEVD motif interaction by small molecules could attenuate or abolish this chemical luminescent reaction.
Counter screening: Biotinylated-His-6 (PerkinElmer) can be utilized as a counter screen, as it serves as a linker to bring streptavidin beads and nickel chelate beads together. The counter screen can exclude alpha screen platform false positives due to small molecules being metal chelators, biotin analogues and imidazole analogues, or due to interfering with oxygen release from donor beads. Such an assay should be utilized to qualify any activity observed in this screen.
NCGC Assay Protocol Summary:
The assay was performed on 1536-well white plate (untreated solid bottom). Liquids were dispensed by 1536-well plate washer (Kalypsys, San Diego, CA). Plates were read on EnVision (PerkinElmer, Boston, MA).TPR2A-His6 was produced using a bacteria expression system and purified using a well developed method (Ghosh et al., 2000). Hsp90 C terminal 20-mer peptide with or without an N-terminal biotin group are synthesized using automated solid phase synthesis by the Yale Keck facility. The composition of assay buffer was (in mM) 25 HEPES, 100 KCl, 2 MgCl2 and 2 DTT; 0.1% BSA and 0.01% Tween-20. TPR2A-His6 binding to biotin-Hsp90 will bring streptavidin donor beads and nickel chelate acceptor beads (PerkinElmer) together and can be measured by Alpha reading by EnVision (PerkinElmer). Free Hsp90 blocks biotin-Hsp90 binding to TPR2 and serves as a positive control in the current asssay.
The assay was performed at room temperature. All compounds were screened as titrations from […] to 46 uM final concentration. The assay was performed in 1536-well format plates (untreated white solid bottom, Corning Inc.) as follows:
Sequence,Parameter,Value,Description
1,Reagent,3 uL TPR2A-His6,Final concentration was 5nM
2,Compound,23 nL,Final titration was from 0.7 nM to 46 uM
3,Time,15 minutes,Room temperature
4,Reagent,1 uL biotin-Hsp90,With and without free Hsp90. Final concentration was 10 nM for biotin-Hsp90 and 10uM for free Hsp90.
5,Time,1 hour,Room temperature
[…]
On the % scale 0 is the no-effect control and ±100 the full control effect; potency means the concentration at half of the fitted maximal effect.

SMILES	activity change, negative = inhibition	Potency
O=C(CC(NS(=O)(=O)c1ccc(Cl)cc1)c1ccco1)NC1CCCC1 (configuration not stated)	-9.73% (inactive)	–
CC1(CCC(=O)OC2CCCCC2)OCCO1	-2.62% [at 11 µM] (inactive)	–
COC(=O)c1c(NC(=O)CSc2nc3c(c(=O)n(C)c(=O)n3C)n2C(C)C)sc(C)c1C	-2.6% (inactive)	–
CN(CCCNC(=O)CN1C(=O)CC(C)(C)S(=O)(=O)c2ccccc21)C1CCCCC1	-2.54% (inactive)	–
CC(NC(=O)c1ccco1)C(=O)Nc1nc(-c2ccccn2)cs1 (configuration not stated)	–	10 µM (active)
COc1ccc(C(=O)N2CCC3(CC2)CCN(c2ccccn2)CC3)cc1	2.71% (inactive)	–
Oc1ccccc1CNCc1ccccc1O	-2.03% [at 11 µM] (inactive)	–
CCOc1ccc(C(=O)N(Cc2ccc(N(C)C)cc2)C2CCS(=O)(=O)C2)cc1 (configuration not stated)	-13% (inactive)	–
O=c1[nH]c(=O)n([C@H]2C[C@H](O)[C@H](CO)O2)cc1Br	-2.56% (inactive)	–
COC(=O)[C@@H](NC(=O)NCc1cccc(OC)c1)C(C)C	-1.2% (inactive)	–
CC/C=C/C/C=C/C/C=C/CCCCCCCC(=O)OCC	1.86% (inactive)	–
COc1ccccc1CCn1c(=O)c(-c2cn(C)c3ccccc23)nc2cncnc21	–	0.631 µM [activator] (active)
COc1cccc(-n2c(SCC(=O)NC3CCCCC3)nc3n[nH]c(C)c3c2=N)c1	-1.24% (inactive)	–
CC(C)Cn1c(CN(Cc2ccccc2)Cc2ccccc2)nc2c1c(=O)n(C)c(=O)n2C	2.13% (inactive)	–
O=C(O)CCCCC(=O)O	-1.35% (inactive)	–
Cc1nc2cnc(N3CCNCC3)nc2n(CCc2ccccc2)c1=O	-7.4% (inactive)	–
CN1CCN(S(=O)(=O)c2ccc3[nH]cc(C(=O)O)c(=O)c3c2)CC1	-0.632% (inactive)	–
C[C@]1(O)CC[C@H]2[C@H]3CC=C4N5CCN=C5CC[C@@]4(C)[C@H]3CC[C@@]21C	-4.96% [at 11 µM] (inactive)	–
COc1ccc(-c2[nH]nc3c2C(c2ccncc2)C(C#N)=C(N)O3)cc1 (configuration not stated)	-5.29% (inactive)	–
C[C@H](CCC(=O)O)[C@H]1CC[C@@H]2[C@H]3CC[C@H]4C[C@H](O)CC[C@@]4(C)[C@@H]3CC[C@@]21C	-0.844% [at 11 µM] (inactive)	–
CN1CCc2[nH]nc(-c3n[nH]c4c3CN(C)CC4)c2C1	-1.93% [at 11 µM] (inactive)	–
c1ccc(CNc2ncncc2-c2cccnc2)cc1	-8.1% (inactive)	–
C[C@@H]1C[C@H]2[C@@H]3C[C@H](F)C4=CC(=O)C=C[C@@]4(C)[C@]3(F)[C@H](O)C[C@]2(C)[C@@]1(O)C(=O)CO	-3.15% [at 26 µM] (inactive)	–
N#Cc1cccc(-c2nc3cnc(N4CCNCC4)nc3n(C3CC3)c2=O)c1	-4.38% (inactive)	–
CCCS(=O)(=O)N1CCC(C(=O)NCCCN(C)Cc2ccccc2)CC1	2.07% (inactive)	–
CSc1ccc(S(=O)(=O)Nc2cccc(F)c2)cc1	-0.401% (inactive)	–
Cc1cnc(CNc2ncncc2-c2ccccc2Cl)cn1	3.83% (inactive)	–
